Assay outcomes from PubChem.
ALDH1A1 block = blocks purified human ALDH1A1 activity. Potency, µM (doses to about 75.3 µM), for the others: at the top dose activity, negative = inhibition, usual class: inhibitors. actives 7.3% (n = 220,000). AID 1030. Purified ALDH1A1, NADH fluorescence, propionaldehyde substrate. P00352;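 also: potency is read from the fitted curve at half-maximal effect; plate controls were no enzyme wells and a reference inhibitor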
Target sequence (P00352 whole entry, looked up): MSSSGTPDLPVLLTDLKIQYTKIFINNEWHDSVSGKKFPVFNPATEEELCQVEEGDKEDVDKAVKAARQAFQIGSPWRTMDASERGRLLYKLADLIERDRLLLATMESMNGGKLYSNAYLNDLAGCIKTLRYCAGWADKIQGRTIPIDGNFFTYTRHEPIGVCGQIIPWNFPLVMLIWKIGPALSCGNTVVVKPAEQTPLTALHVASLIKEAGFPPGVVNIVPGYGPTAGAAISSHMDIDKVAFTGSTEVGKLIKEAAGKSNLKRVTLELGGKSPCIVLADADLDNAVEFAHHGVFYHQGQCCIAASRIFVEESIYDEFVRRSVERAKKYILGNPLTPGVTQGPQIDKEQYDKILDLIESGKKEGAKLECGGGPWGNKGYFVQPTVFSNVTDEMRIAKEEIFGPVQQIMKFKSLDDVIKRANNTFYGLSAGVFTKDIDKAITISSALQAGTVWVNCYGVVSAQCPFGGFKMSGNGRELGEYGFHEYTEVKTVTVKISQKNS
PNC assembly inh = perinucleolar compartment assembly inhibition; PC3M PTB-GFP, PNC prevalence imaging, 16 h; stronger effect = lower value; activity change (PNC), negative = inhibition, % at 10 µM; actives 3.1% (n = 140,000);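 active = readout at or below -70, meaning at least 70% loss of cells showing the perinucleolar compartment, a nuclear body marking cancer cells; inconclusive = readout between -30 and a set limit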;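 also: plate controls were DMSO wells for no effect and camptothecin positive control wells for full effect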
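Read-out is percentage of cells bearing a perinucleolar compartment, from automated 20x imaging of fixed, Hoechst-stained PC3M PTB-GFP cells. Cells were seeded 4 h, then exposed 16 h to compound (23 nl of library stock) in duplicate plates.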
GoLoco inh red = inhibitors of human Gai1-RGS12 GoLoco interaction (red fluorophore) | Gai1:RGS12 GoLoco peptide FP, rhodamine, 10 min | Potency, µM (titrated, usually from 61.6 µM), for inactives: top-dose activity, negative = inhibition, most hits filed as inhibitors | actives 0.44% (n = 230,000) | AID 880; active = well fitted inhibition curve with a large enough effect, not every such curve was filed as active; inactive = no such curve, though single readings can be large or run the other way; also: potency is read from the fitted curve at half-maximal effect; % is scaled to controls: 0 for no effect and ±100 for the full control effect; nearly all actives have a fitted effect of over 30% in size
Target sequence (P63096 whole entry, looked up): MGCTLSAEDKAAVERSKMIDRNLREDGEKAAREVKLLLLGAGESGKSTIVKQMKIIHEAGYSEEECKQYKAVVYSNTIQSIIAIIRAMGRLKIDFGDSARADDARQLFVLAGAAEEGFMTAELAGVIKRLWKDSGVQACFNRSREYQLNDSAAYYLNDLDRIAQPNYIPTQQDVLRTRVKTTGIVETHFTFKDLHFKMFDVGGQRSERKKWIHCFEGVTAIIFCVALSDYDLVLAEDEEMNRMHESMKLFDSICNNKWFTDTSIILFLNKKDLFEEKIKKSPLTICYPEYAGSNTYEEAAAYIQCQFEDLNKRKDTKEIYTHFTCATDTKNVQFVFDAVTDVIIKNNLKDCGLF
HttQ103 aggreg = inhibitors of mutant huntingtin aggregate formation in PC12 cells. PC12 HttQ103-GFP aggregates, Acumen cytometry, 40 h. Potency, µM (series often up to 46.1 µM), for inactives: at the top dose activity change, negative = inhibition, actives largely listed as inhibitors. actives 1.1% (n = 220,000); active = well fitted curve in the direction sought with a large enough effect; inconclusive = small, poorly fitted or top-dose-only effect, or another doubt; inactive = no such curve, though single readings can be large; an effect the other way counts as inactive or inconclusive; also: potency is read from the fitted curve at half-maximal effect; % is scaled to controls: 0 for no effect and ±100 for the full control effect; nearly all actives have a fitted effect of over 60% in size
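Inducible Q103 Huntingtin exon 1–GFP PC12 line, 1500 cells/well in phenol red free DMEM with 5% equine and 5% calf serum. Tebufenozide 100 nM induced expression; compounds titrated; aggregates quantified by cytometry.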
HPGD block = HPGD (human) dehydrogenase inhibition. P15428. purified HPGD, NADH fluorescence kinetic, PGE2 substrate. Potency, µM, inactives show at the highest dose activity change, negative = inhibition, actives largely listed as inhibitors. actives 4.3% (n = 150,000); also: potency is read from the fitted curve at half-maximal effect; % is scaled to controls: 0 for no effect and ±100 for the full control effect
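NADH formation kinetics: reaction with 30 uM PGE2 and 1 mM NAD+ (final), 20 nM enzyme, Tris-HCl pH 8 with Tween 20, after 15 min compound preincubation at room temperature. Fluorescence change, last versus first of five reads.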
HTT cytoprotect = Huntington cell model cytoprotection by ATP luminescence; actives 0.14% (n = 230,000); PC12 HTT-Q103 induced, cytoprotection, ATP luminescence, 40 h; Potency, µM (titrated, usually from 56.4 µM), without a hit: cytoprotection (ATP increase), actives largely listed as activators; AID 1471; active = well fitted curve in the direction sought with a large enough effect; inconclusive = small, poorly fitted or top-dose-only effect, or another doubt; inactive = no such curve, though single readings can be large; an effect the other way counts as inactive or inconclusive; also: potency is read from the fitted curve at half-maximal effect; % of control where 0% means no effect; nearly all actives have a fitted effect of over 45% in size
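Cells were plated at 1500 per well in phenol red-free DMEM with 5% equine and 5% calf serum. Tebufenozide (100 nM final) and compounds were added, then ATPlite reagent, and luminescence was read.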
* hit, by the source's call; ? = inconclusive; nt = no result shown; ! = not active in a repeat; [ ] = another dose, or the depositor's remark. In the library only some 11% were active in any assay of this set; here they are far more common. Unless noted, calls follow the shape of the dose curve; as a rule, active = well fitted inhibition curve with a large enough effect (not every such curve was filed as active); inconclusive = small, poorly fitted or top-dose-only effect, or another doubt; inactive = no such curve, though single readings can be large or run the other way.

SMILES	ALDH1A1 block	PNC assembly inh	GoLoco inh red	HttQ103 aggreg	HPGD block	HTT cytoprotect
NC(=O)c1c(NC(=O)CN2C(=O)CCC2=O)sc2c1CCCCC2	14.1µM*	-29.2	1.5%	-13.0%	?	10.5%
CCn1c(-c2csc(C(C)C)c2)n[nH]c1=S	15.8µM*	-11.4	4.5%	5.8%	?	nt
CCOc1cc(/C=N/N2C(=O)NC3(CCCCC3)C2=O)cc(Br)c1O	15µM*	nt	-6.7%	4.0%	nt	-47.6%
COc1cccc(NC(=O)Nc2cccs2)c1	?	31.6	52.0%	?	-20.9%	-5.1%[10 µM]
O=S(=O)(NCCOCCNS(=O)(=O)c1ccccc1)c1ccccc1	25.1µM*	-18.8	4.8%	9.8%	-2.5%	-7.6%
CC1=C[C@H]2OC(=O)[C@@H](C)[C@H]2C[C@@H]2[C@H]1C[C@@H](O)[C@@]2(C)O	nt	nt	-1.4%	34.1%[9.22 µM]	nt	17.2%[10 µM]
CCCCC1=CC2=CC(=O)C(C)(OC(=O)CC)C(=O)C2=CN1CCc1ccccn1 (configuration not stated)	4.0%[13.5 µM]	nt	-0.5%[14.2 µM]	8.4%[9.22 µM]	-2.1%	-22.6%[10 µM]
ClC(Cl)(c1nnnn1-c1ccccc1)c1nnnn1-c1ccccc1	1.12µM*	?	-9.4%	?	3.16µM*	16.7%[10 µM]
CCn1c(=O)c2c(nc3n2CCCN3CCc2ccccc2)n(C)c1=O	7.3%	31.5	-8.2%	3.8%	-15.2%	-23.8%[0.074 µM]
c1ccc2[nH]c(-c3ccnc4ccccc34)nc2c1	?	-5.1	25.1µM*!	-5.6%	?	-15.9%
O=[N+]([O-])c1cccc(/C=N/n2c(-c3cccnc3)n[nH]c2=S)c1	10µM*	19.9	-3.6%	29.1%	20µM*	nt
O=[N+]([O-])c1ccc2ncnc(Nc3ccc4c(c3)OCCO4)c2c1	0.355µM*	nt	1.0%	14.1µM*	nt	-62.4%
Cn1ncc2c(Nc3ccc([N+](=O)[O-])cc3)nc(Cl)nc21	13.5%	nt	-9.6%	-8.8%[9.22 µM]	nt	12.4%[10 µM]
Cc1cccn2c(CN3CCCN(C=O)CC3)c(C(=O)N(C)CCc3ccccc3)nc12	2.9%	nt	-5.7%	22.0%	nt	-23.3%
Cc1ccc(NC(=S)NCCc2c[nH]c3ccccc23)cc1	-5.2%	5.8	11.3%	0.0%	1.3%	-5.2%
O=C(O)C12CC3CC(C1)CC(n1ncc(N4CCN(c5ccccc5)CC4)c(Cl)c1=O)(C3)C2	7.08µM*	-8.8	2.8%	19.3%	-5.0%	-0.5%[10 µM]
CCC(CC)C(=O)Nc1c(C)n(C)n(-c2ccccc2)c1=O	-0.8%	25.3	0.7%	-3.4%	-9.4%	4.5%
[O-]/[N+](=C\c1ccc(F)cc1)c1ccccc1	20µM*	-18.7	-5.1%	34.1%	-7.3%	-4.0%
COc1ccc(C2CC(c3ccccc3)=NN2C(=O)CN2N=NC3C(=O)N(c4cccc(F)c4)C(=O)C32)cc1 (configuration not stated)	14.6%	-3.8	10.4%	26.9%	-13.1%	-12.5%[10 µM]
Clc1ccc(-c2nnc3n2CCCC3)cc1Cl	-4.9%	96.7	9.5%	-5.9%	31.6µM*	6.9%
O=c1c(CCc2ccccc2)nc2cnc(Nc3ccccc3)nc2n1C[C@H]1CCCO1	?	nt	74.7%	nt	nt	-15.8%
N[C@@H](CC1=CS(=O)(=O)c2ccc(Cl)cc21)C(=O)O	-9.3%[13.5 µM]	nt	11.3%[14.2 µM]	nt	-8.8%	3.8%[10 µM]
COc1ccc(/C=N/N=C2/SCC(=O)N2Cc2ccccc2)cc1	nt	nt	-2.7%	8.0%[9.22 µM]	nt	-5.3%[10 µM]
CCC(=O)Oc1oc(-c2ccccc2)nc1C=Nc1ccccc1OC	?	1.7	-9.9%	11.5%	?	-12.3%
N/C(Cc1ccccc1)=N\OC(=O)c1cccc2ccccc12	-6.1%	?	0.1%	12.3%	2.51µM*	nt
SMILES	ALDH1A1 block	PNC assembly inh	GoLoco inh red	HttQ103 aggreg	HPGD block	HTT cytoprotect
O=[N+]([O-])c1ccc(Sc2n[nH]c(-c3ccccc3)n2)nc1	-14.7%	8.2	15.0%	-14.7%	8.91µM*	-1.5%
CSc1ccccc1C(=O)C1CCCN(C(=O)c2cc(C(C)C)no2)C1 (configuration not stated)	17.8µM*	nt	7.3%	17.5%[9.22 µM]	nt	7.7%[10 µM]
CC1=NN(C(N)=S)C(=O)C1N=Nc1ccc(C)cc1C (configuration not stated)	10µM*	-13.9	6.8%	-2.2%	-9.8%	9.0%[10 µM]
CC(C)Cn1c2c(c(O)c(C(=O)Nc3ncccc3O)c1=O)CCCC2	7.94µM*	-90.9*	3.6%	?	-7.6%	6.0%[10 µM]
CCc1ccc2nc3sc(C(=O)O)cc3cc2c1	-3.6%	nt	62.3%	-4.8%[9.22 µM]	nt	-42.5%[10 µM]
COc1ccc(OC)c(C2C(C#N)=C(N)Oc3cc(N)ccc32)c1 (configuration not stated)	11.2µM*	12.6	7.8%	8.2%	-7.1%	10.4%
CCOC(=O)C1CCCN(C(=O)CC(c2ccccc2)c2ccccc2)C1 (configuration not stated)	-9.1%	-100.0*	-5.6%	-19.1%	28.2µM*	6.7%[10 µM]
Nc1nonc1NC(=O)CSc1ncccc1C(=O)O	-12.7%	-83.6*	5.1%	-27.9%	-5.6%	-17.0%[0.074 µM]
Cc1oc2cc(OCc3cnn(-c4ccccc4)c3)ccc2c(=O)c1Oc1ccccc1F	5.01µM*	-2.1	-14.5%	11.1%	-18.0%	8.4%[10 µM]
O=S(=O)(Cc1ccccc1)NCC1CCCN(Cc2cccc3nonc23)C1 (configuration not stated)	10µM*	nt	3.6%	-2.2%[9.22 µM]	nt	7.0%[10 µM]
O=C(NCC1CCCO1)c1ccccc1 (configuration not stated)	3.5%	4.9	3.1%	-8.1%	20µM*	8.6%
Cc1c(C(=O)OC(C)C)sc(N)c1C(=O)OC(C)C	?	9.3	-13.0%	-6.0%	22.4µM*	-19.7%[10 µM]
COn1c(C)c(C(C)=O)c2c3no[n+]([O-])c3ccc21	7.4%	55.4	9.7%	-24.7%	-9.8%	-11.8%
COc1cc(/C=N/NC(=O)c2ccncc2)ccc1Oc1ccc([N+](=O)[O-])cn1	?	nt	-13.8%	-12.7%	nt	-33.8%
Cc1cccc2nc(Cn3c(=O)n(CCCC(=O)NCc4ccco4)c(=O)c4ccccc43)cc(=O)n12	20µM*	?	-2.9%	-9.3%	28.2µM*	nt
CC1(C)CC(=O)C(C(c2ccc(F)cc2)C2C(=O)CC(C)(C)CC2=O)C(=O)C1	?	-1.4	-6.3%	20.1%	-7.1%	21.6%[10 µM]
CCCc1cc(NC(=O)CCl)n(-c2ccccc2)n1	0.891µM*	nt	-4.6%	-0.7%	nt	22.7%[10 µM]
CC(C(=O)Oc1ccc2c(c1)OCO2)N1C(=O)c2ccccc2C1=O (configuration not stated)	-5.0%	23.3	6.2%	-21.1%	-12.6%	-6.4%
Cc1nc(SCC(=O)Nc2cc(C(N)=O)cc(C(N)=O)c2)c2c(C)c(C)sc2n1	nt	nt	21.4%	11.9%[9.22 µM]	nt	-6.5%[10 µM]
CCOc1ccccc1NC(=O)c1cc(C(=O)Nc2ccccc2OCC)cc(N2C(=O)CCC2=O)c1	-1.6%	nt	9.8%	3.3%[9.22 µM]	nt	1.7%[10 µM]
